Measurements: PubChem BioAssay (NCATS)
Inconclusive results are not listed. The source made the active and inactive calls. Calls come from the whole dose curve; as a rule, active = well fitted inhibition curve with a large enough effect; inconclusive = small, poorly fitted or top-dose-only effect; inactive = flat fitted curve, though single readings scatter.

Experiments:
[1] = target: Ubiquitin carboxyl-terminal hydrolase 1 (Homo sapiens) (UniProt O94782); experiment: Inhibitors of USP1/UAF1: Pilot qHTS (AID 504865); conditions: purified USP1/UAF1, Ub-rhodamine cleavage fluorescence; series mostly up to 114 µM;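 note: rhodamine fluorescence freed from ubiquitin-rhodamine substrate followed over time; top concentration of the series differs between compounds; % is set by controls: 0 for no effect and ±100 for the full control effect; nearly all actives have a fitted effect of over 35% in size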
How it was run: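 USP1/UAF1 complex at 1 nM preincubated 15 min at room temperature with compound, then Ub-Rho substrate added at 150 nM final. Fluorescence (480/540 nm) read kinetically in 50 mM HEPES pH 7.8, 0.5 mM EDTA, 1 mM TCEP, 0.1 mg/ml BSA, 0.01% Tween-20.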

[2] = qHTS profiling for inhibitors of Plasmodium falciparum proliferation (AID 504749);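 note: 0% = DMSO vehicle and full inhibition = artemisinin control; nearly all actives have a fitted effect of over 60% in size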; conditions: P. falciparum in erythrocytes, SYBR Green DNA, 72 h, at 28.7 µM (top of the series)
How it was run: (§1)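 P. falciparum-infected erythrocytes (0.3% parasitemia, 2.5% hematocrit) incubated with compound 72 h at 37 C, 5% CO2. Parasite DNA detected by SYBR Green after lysis, overnight at room temperature; normalised to 0.29 uM artemisinin and DMSO.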

AA1029 = experiment: as above; conditions: P. falciparum in erythrocytes, SYBR Green DNA, 72 h; series mostly up to 28.7 µM
How it was run: as §1

ATS189 = experiment: as above; conditions: P. falciparum in erythrocytes, SYBR Green DNA, 72 h; series mostly up to 28.7 µM
How it was run: as §1

CP185 = experiment: as above; conditions: P. falciparum in erythrocytes, SYBR Green DNA, 72 h; series mostly up to 28.7 µM
How it was run: as §1

CP201 = experiment: as above; conditions: P. falciparum in erythrocytes, SYBR Green DNA, 72 h; series mostly up to 28.7 µM
How it was run: as §1

CP238 = experiment: as above; conditions: P. falciparum in erythrocytes, SYBR Green DNA, 72 h; series mostly up to 28.7 µM
How it was run: as §1

CP252 = experiment: as above; conditions: P. falciparum in erythrocytes, SYBR Green DNA, 72 h; series mostly up to 28.7 µM
How it was run: as §1

CP265 = experiment: as above; conditions: P. falciparum in erythrocytes, SYBR Green DNA, 72 h; series mostly up to 28.7 µM
How it was run: as §1

CP286 = experiment: as above; conditions: P. falciparum in erythrocytes, SYBR Green DNA, 72 h; series mostly up to 28.7 µM
How it was run: as §1

CP305 = experiment: as above; conditions: P. falciparum in erythrocytes, SYBR Green DNA, 72 h; series mostly up to 28.7 µM
How it was run: as §1

CP325 = experiment: as above; conditions: P. falciparum in erythrocytes, SYBR Green DNA, 72 h; series mostly up to 28.7 µM
How it was run: as §1

DFO2036 = experiment: as above; conditions: P. falciparum in erythrocytes, SYBR Green DNA, 72 h; series mostly up to 28.7 µM
How it was run: as §1

FAB9 = experiment: as above; conditions: P. falciparum in erythrocytes, SYBR Green DNA, 72 h; series mostly up to 28.7 µM
How it was run: as §1

PC15 = experiment: as above; conditions: P. falciparum in erythrocytes, SYBR Green DNA, 72 h; series mostly up to 28.7 µM
How it was run: as §1

PC49 = experiment: as above; conditions: P. falciparum in erythrocytes, SYBR Green DNA, 72 h; series mostly up to 28.7 µM
How it was run: as §1

Sequence of Ubiquitin carboxyl-terminal hydrolase 1 (Homo sapiens) (O94782 whole entry, looked up): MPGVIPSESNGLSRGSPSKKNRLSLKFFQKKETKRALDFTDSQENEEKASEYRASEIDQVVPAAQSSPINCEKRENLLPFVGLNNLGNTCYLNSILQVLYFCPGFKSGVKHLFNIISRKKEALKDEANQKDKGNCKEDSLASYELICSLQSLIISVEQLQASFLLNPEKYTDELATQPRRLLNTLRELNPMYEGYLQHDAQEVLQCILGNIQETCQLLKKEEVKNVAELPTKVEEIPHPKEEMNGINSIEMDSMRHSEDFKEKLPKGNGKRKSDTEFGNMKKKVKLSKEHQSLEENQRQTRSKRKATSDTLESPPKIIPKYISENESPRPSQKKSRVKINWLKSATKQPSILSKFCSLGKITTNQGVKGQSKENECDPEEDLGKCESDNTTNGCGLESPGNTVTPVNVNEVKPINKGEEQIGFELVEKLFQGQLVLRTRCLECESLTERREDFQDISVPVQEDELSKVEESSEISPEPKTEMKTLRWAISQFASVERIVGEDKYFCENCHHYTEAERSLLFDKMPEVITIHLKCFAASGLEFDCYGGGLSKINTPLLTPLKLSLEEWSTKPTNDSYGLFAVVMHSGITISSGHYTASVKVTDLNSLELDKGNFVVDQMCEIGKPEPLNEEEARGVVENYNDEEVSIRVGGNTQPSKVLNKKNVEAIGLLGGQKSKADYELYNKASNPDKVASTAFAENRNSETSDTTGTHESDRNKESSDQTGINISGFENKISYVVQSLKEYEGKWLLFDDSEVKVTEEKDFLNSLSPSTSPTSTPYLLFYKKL

Nc1nc2c(c(=O)[nH]1)N=C(CNc1ccc(C(=O)NC(CCC(=O)O)C(=O)O)cc1)CN2 (stereo not drawn)
inactive: Potency [1]

CCC(Oc1ccccc1)C(=O)NC1C(=O)N2C1SC(C)(C)C2C(=O)O (stereo not drawn)
inactive: Potency [1] | activity, negative = inhibition ([2]; parasite line A) -3.05% | activity, negative = inhibition ([2]; parasite line B) 10.5% | Potency (AA1029) | Potency (ATS189) | Potency (CP185) | Potency (CP201) | Potency (CP238) | Potency (CP252) | Potency (CP265) | Potency (CP286) | Potency (CP305) | Potency (CP325) | Potency (DFO2036) | Potency (FAB9) | Potency (PC15) | Potency (PC49)

CC(=O)OCC1=C(C(=O)O)N2C(=O)C(NC(=O)Cc3ccccc3)C2SC1 (stereo not drawn)
inactive: Potency [1] | activity, negative = inhibition ([2]; parasite line A) 1.08% | activity, negative = inhibition ([2]; parasite line B) 0.234% | Potency (AA1029) | Potency (ATS189) | Potency (CP185) | Potency (CP201) | Potency (CP238) | Potency (CP252) | Potency (CP265) | Potency (CP286) | Potency (CP305) | Potency (CP325) | Potency (DFO2036) | Potency (FAB9) | Potency (PC15) | Potency (PC49)

CC(=O)OC1CCC2(C)C(=CCC3C2CCC2(C)C3C[C@@H]3O[C@]32C(C)=O)C1 (stereo partly drawn)
inactive: Potency [1]

CCOc1ccc(/C=C/C(=O)c2cccs2)cc1
inactive: Potency [1]

CSCCC(N)C(=O)NC(CC(C)C)C(=O)NC(Cc1ccccc1)C(=O)O (stereo not drawn)
inactive: Potency [1]
